According to ChEMBL document CHEMBL3988442, “University of Dundee, Small-Polar-MMV Screening Library” (2021):

How the values were obtained:
[1] = biological target: T1, Aspartate--tRNA(Asp/Asn) ligase (Mycobacterium tuberculosis (strain ATCC 25618 / H37Rv)) (UniProt P9WFW3); test: Assay for Asp RNA synthetase-1 from Mycobacterium tuberculosis; assay type: functional; set-up: scale not given: direction of the effect not stated beside the values; details: 30 µM; note: in the data most compounds retested in dose-response had high values
T1 sequence (whole entry): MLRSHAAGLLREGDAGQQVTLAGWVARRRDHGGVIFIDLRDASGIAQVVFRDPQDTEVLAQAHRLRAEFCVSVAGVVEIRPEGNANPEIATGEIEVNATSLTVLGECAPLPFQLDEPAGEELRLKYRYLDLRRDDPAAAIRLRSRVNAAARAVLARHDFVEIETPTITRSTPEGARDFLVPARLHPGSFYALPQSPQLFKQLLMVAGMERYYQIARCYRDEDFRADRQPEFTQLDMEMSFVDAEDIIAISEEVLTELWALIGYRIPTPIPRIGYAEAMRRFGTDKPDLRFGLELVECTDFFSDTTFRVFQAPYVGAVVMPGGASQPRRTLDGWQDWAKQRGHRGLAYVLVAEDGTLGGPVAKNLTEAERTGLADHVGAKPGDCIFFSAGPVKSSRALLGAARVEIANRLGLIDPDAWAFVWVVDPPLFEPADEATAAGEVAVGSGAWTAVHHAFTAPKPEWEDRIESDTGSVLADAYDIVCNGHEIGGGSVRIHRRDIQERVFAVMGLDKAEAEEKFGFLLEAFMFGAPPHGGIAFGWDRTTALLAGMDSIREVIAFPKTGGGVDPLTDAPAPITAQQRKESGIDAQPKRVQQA

[2] = biological target: Shiga toxin 2 (Escherichia coli O157:H7) (UniProt P09385+P09386); test: E. coli 0.157:H7 Shiga Toxin SOP - stx2 screening assay; assay type: functional; set-up: scale not given: direction of the effect not stated beside the values; details: 30 µM

| SMILES | Percent Effect [1] [%] | Percent Effect [2] [%] |
| --- | --- | --- |
| Cc1ccc(C(=O)NCCCNS(C)(=O)=O)cc1-n1cccc1 | -0.21 | -17.9 |
| CC(NC(=O)NCCNc1ncccn1)c1cccs1 (centres undefined) | -2.58 | -27.7 |
| Cc1nn(C)c(N(C)C)c1CNCc1ccccc1Cn1cncn1 | -4.47 | 10.9 |
| Cc1ccsc1[C@@H]1CCN(C(=O)c2cc3ccccc3[nH]2)C[C@H]1O | -0.724 | -11.7 |
| Cc1csc(N2CCN(C(=O)Cc3ccsc3)CC2)n1 | 6.55 | -7.04 |
| CC(=O)N1CCC(C(=O)N(C)[C@@H]2CCC[C@@H](N3CCCC3)[C@@H]2O)CC1 | 1.35 | -6.16 |
| CC(C)CCCNC(=O)Nc1ccc(F)c(C(N)=O)c1 | -3.06 | -45.5 |
| CCn1cnnc1C1CCN(C(=O)c2cccc3c2ccn3C)CC1 | -3.52 | -25.8 |
| COc1ccc(C2CC(=O)Oc3cc(C)[nH]c(=O)c32)cc1 (centres undefined) | 0.232 | -8.78 |
| Cn1cc(C2CCCN2C(=O)Cc2n[nH]c3ccccc23)cn1 (centres undefined) | -9.51 | -33.7 |
| Cc1cccc(Nc2nccnc2C2CCCN2CC(=O)N(C)C)n1 (centres undefined) | -7.13 | -29.9 |
| Cc1cnn(CC2CCCN2C(=O)c2cc(Cl)ccc2F)c1 (centres undefined) | 1.32 | -18.5 |
| Cn1cnc(S(=O)(=O)NCCCN2CCCCCC2)c1Cl | 1.4 | 18.1 |
| CCn1cc(NC(=O)C2CCN(Cc3noc(C(C)C)n3)CC2)cn1 | 1.21 | -21.2 |
| COCCNC(=O)Nc1ccc(-n2cncn2)c(F)c1 | -2.66 | 12.3 |
| O=C(c1ccncc1)N1Cc2ccccc2OC2(CCOCC2)C1 | -4.33 | -1.88 |
| COc1ccc(C(C)=O)c(OCC(=O)NC(C)c2ccc(F)cc2)c1 (centres undefined) | -4.39 | -1.68 |
